According to PubChem BioAssay (EPA / NIEHS):
Where “and” joins values, the source holds several entries; their conditions need not be identical. Equal entries are not always repeated. Inconclusive results are not listed. Some compounds were tested as several samples or in several runs, with calls that do not always agree. Calls of active or inactive are those of the source. The calls were made as follows, unless noted: active = hit-call score of the fitted dose curve at least 0.9, where 1 is the maximum; inactive = score below 0.9.

Columns and labels:
[1] = CCTE_Shafer_MEA_acute_AB: CCTE's Alamar Blue Assay for Cytotoxicity in the Neural Acute Assay, Shafer Lab (AID 2284069; active = hit-call score of the fitted dose curve at least 0.9, where 1 is the maximum;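 also: active compounds lower the viability signal compared with DMSO wells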)
How it was run: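 Cytotoxicity endpoint for acute MEA exposures of primary rat cortical neurons on day 13 or 15. Resazurin reduction is read fluorescently at 544/590 nm, with DMSO as the negative-control baseline.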

[2] = CCTE_Shafer_MEA_acute_LDH: CCTE's Lactate Dehydrogenase Assay for Cytotoxicity in the Neural Acute Assay, Shafer Lab (AID 2284086; active = hit-call score of the fitted dose curve at least 0.9, where 1 is the maximum;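 also: active means LDH release rises above DMSO vehicle level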)
How it was run: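 Cytotoxicity readout: spectrophotometric LDH activity in supernatant of rat primary cortical neurons, post-plating day 13 or 15, sampled after 40 min compound exposure; signal gain relative to DMSO baseline.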

[3] = CCTE_Shafer_MEA_dev_bursting_electrodes_number: CCTE's Neural Network Formation Assay for Number of Bursting Electrodes, Shafer Lab (AID 2284043; active = hit-call score of the fitted dose curve at least 0.9, where 1 is the maximum;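 as to AC50: potency is for loss of bursting electrodes relative to DMSO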)
How it was run: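 Number of electrodes reaching ≥1 burst every 2 min was recorded at DIV 5, 7, 9 and 12 and collapsed as trapezoidal area under the curve. Cultures were rat cortical neurons on MEA plates, dosed continuously from plating with medium and treatment refreshed on DIV 5 and 9.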

[4] = CCTE_Shafer_MEA_dev_per_burst_interspike_interval: CCTE's Neural Network Formation Assay for Burst Interspike Interval, Shafer Lab (AID 2284044);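 as to AC50: potency for a decrease of within-burst interspike interval below DMSO level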
How it was run: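 Readout is the average time between spikes inside single-electrode bursts, taken as a well mean across bursting electrodes. Cortical neurons from rat developed networks on MEA plates under continuous 12-day exposure; recordings on days 5, 7, 9 and 12 were integrated by trapezoidal AUC.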

[5] = CCTE_Shafer_MEA_dev_inter_network_spike_interval_mean: CCTE's Neural Network Formation Assay for Mean Inter-network Spike Interval, Shafer Lab (AID 2284047);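 as to AC50: potency for a decrease in mean inter-network spike interval below DMSO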
How it was run: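 Compound was given at plating to primary rat cortical neurons and renewed with full medium changes on DIV 5 and 9. Extracellular activity was recorded on days 5, 7, 9, 12; AUC values were fitted for loss relative to DMSO control.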

[6] = CCTE_Shafer_MEA_dev_network_spike_number: CCTE's Neural Network Formation Assay for Number of Network Spikes, Shafer Lab (AID 2284048);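 as to AC50: fit as a loss of signal meaning fewer network spikes than DMSO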
How it was run: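 Number of network spikes (coordinated firing across electrodes) recorded on days 5, 7, 9 and 12 and summarised as area under the curve. Rat cortical cultures on MEA, continuous compound exposure with full medium/treatment exchange at DIV 5 and 9.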

[7] = CCTE_Shafer_MEA_dev_network_spike_peak: CCTE's Neural Network Formation Assay for Mean Number of Electrodes in Network Spike, Shafer Lab (AID 2284049);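 as to AC50: fitted for loss of signal meaning fewer electrodes in network spikes than DMSO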
How it was run: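 Rat cortical primary culture, 1.5 x 10^5 cells/well, 48-well MEA (16 electrodes/well). Dosing day 0 through DIV 12, full media/compound exchange DIV 5, 9. AxIS adaptive spike detection; AUC over days 5/7/9/12; loss-of-signal vs DMSO.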

[8] = CCTE_Shafer_MEA_dev_spike_duration_mean: CCTE's Neural Network Formation Assay for Mean Spike Duration, Shafer Lab (AID 2284051);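 also: mean network spike duration pooled as area under curve over DIV 5 to 12 recordings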;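 as to AC50: potency for a decrease in mean network spike duration versus DMSO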
How it was run: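 With DMSO as baseline, loss of mean network spike duration was scored from extracellular recordings of rat cortical neurons on MEA plates. Exposure spanned plating to DIV 12; the four recording days were collapsed into one AUC value.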

[9] = CCTE_Shafer_MEA_dev_network_spike_duration_std: CCTE's Neural Network Formation Assay for Standard Deviation of Network Spike Duration, Shafer Lab (AID 2284052);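 also: area under curve of spike duration SD across recording days 5 to 12; hits are decreases in network spike duration SD versus DMSO vehicle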
How it was run: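 Developing networks of rat cortical neurons were exposed over twelve days in vitro on 48-well MEA plates. Trapezoidal AUC of recordings (DIV 5–12) was analysed for signal loss relative to DMSO vehicle.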

[10] = CCTE_Shafer_MEA_dev_per_network_spike_spike_number_mean: CCTE's Neural Network Formation Assay for Mean Number of Spikes in a Network Spike, Shafer Lab (AID 2284053);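 as to AC50: fitted as decrease in spikes per network spike relative to DMSO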
How it was run: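 First, rat cortical cells (1.5 x 10^5/well) were seeded onto MEA wells; second, dosing began at plating and was refreshed on DIV 5 and 9; finally, network-spike spike counts across DIV 5–12 were summarized as AUC.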

[11] = CCTE_Shafer_MEA_dev_per_network_spike_spike_percent: CCTE's Neural Network Formation Assay for Percent of Spikes in a Network Spike, Shafer Lab (AID 2284054)
How it was run: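 Metric: fraction of spikes falling in a 0.05 s window at network-spike peaks. Recordings were made on days 5, 7, 9 and 12 and collapsed by trapezoidal AUC. Cultures were rat cortical neurons on MEA plates, dosed continuously from plating, re-dosed at media changes.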

[12] = CCTE_Shafer_MEA_dev_LDH: CCTE's Lactate Dehydrogenase Assay for Cytotoxicity in the Neural Network Formation Assay, Shafer Lab (AID 2284068; active = hit-call score of the fitted dose curve at least 0.9, where 1 is the maximum;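 also: exposure for twelve days from plating with re-dosing on DIV 5 and 9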)
How it was run: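 Developing rat cortical networks on MEA plates are exposed to compound for 12 days from plating. LDH activity is measured spectrophotometrically, with DMSO as baseline.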

[13] = CCTE_Shafer_MEA_dev_AB: CCTE's Alamar Blue Assay for Cytotoxicity in the Neural Network Formation Assay, Shafer Lab (AID 2284083; active = hit-call score of the fitted dose curve at least 0.9, where 1 is the maximum;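 also: resazurin reduction fluorescence as viability of cultured neurons; twelve days of exposure from plating with re-dosing on DIV 5 and 9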)
How it was run: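 Cytotoxicity companion to the developmental MEA: primary rat cortical neurons, 12-day exposure starting day 0, compound refreshed DIV 5 and 9; resazurin fluorescence, fitted against DMSO vehicle.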

[14] = CCTE_Shafer_MEA_dev_mutual_information_norm: CCTE's Neural Network Formation Assay for Mutual Information Normalization, Shafer Lab (AID 2284091);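 as to AC50: mutual information between electrodes summarised as area under curve across four recording days; potency is for a decrease in mutual information relative to DMSO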
How it was run: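 Shared information across electrodes, tracked on days 5, 7, 9 and 12 of network development and collapsed as trapezoidal area under the curve. Rat cortical cultures were treated continuously from plating, with treatment renewed at feeds on DIV 5 and 9; DMSO baseline, negative-direction fit.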

[15] = UKN2_HCS_IMR90_neural_migration: University of Konstanz (UKN) Leist Lab Neural Crest Cell Migration Assay in human induced IMR90 Pluripotent Stem Cells (UKN2) (AID 2284204); settings: actives raise or lower the signal
How it was run: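 High-content imaging of calcein-AM and Hoechst stained cells quantifies migration into a stopper-defined gap after 24 h compound exposure. Neural crest cells from IMR90 iPSC migrated 24 h in EGF/FGF N2-S medium before dosing; DMSO baseline.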

DIO2 (gene 1734) = test: CCTE_GLTED_hDIO2: CCTE's human Deiodinase 2 (DIO2) Inhibition Assay, Great Lakes Toxicology and Ecology Division (GLTED) Lab (AID 2284050; active = hit-call score of the fitted dose curve at least 0.9, where 1 is the maximum)
How it was run: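 Triplicate cell-free incubations (3 h) of human DIO2 with chemical preceded colorimetric Sandell-Kolthoff quantitation of liberated iodide; DMSO served as negative control for curve fitting.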

DIO3 (gene 1735) = test: CCTE_GLTED_hDIO3: CCTE's human Deiodinase 3 (DIO3) Inhibition Assay, Great Lakes Toxicology and Ecology Division (GLTED) Lab (AID 2284055; active = hit-call score of the fitted dose curve at least 0.9, where 1 is the maximum;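 as to AC50: potency is for inhibition seen as loss of released iodide signal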)
How it was run: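 Steps: incubate adenovirus-produced hDIO3 with chemical for 3 hours; detect freed iodide via cerium-arsenic Sandell-Kolthoff colorimetry; compare with DMSO baseline.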

[16] = UKN4_HCS_LUHMES_neurite_outgrowth: University of Konstanz (UKN) Leist Lab Neurite Outgrowth Assay in human LUHMES cells (UKN4) (AID 2284206); settings: actives raise or lower the signal
How it was run: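 Neurite area in dopaminergic-model LUHMES neurons is measured by high-content imaging of calcein-AM after 24 h treatment starting shortly after day-2 replating; Hoechst staining tracks viability.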

Measured: AC50

O=C(O)c1nc(Cl)ccc1Cl
inactive: [1] | [2]

CC(C)(C)c1ccc(CSc2cnn(C(C)(C)C)c(=O)c2Cl)cc1
active: [3] 0.00281 µM | [4] 4.98 nM | [5] 2.8 nM | [6] 2.16 nM | [7] 0.0022 µM | [8] 0.00163 µM | [9] 0.239 nM | [10] 0.00169 µM | [11] 1.79 nM | [12] 0.00284 µM | [13] 11.5 nM | [14] 1.53 nM
inactive: [2] | [15]

C#CCOS(=O)OC1CCCCC1Oc1ccc(C(C)(C)C)cc1 (centres undefined)
inactive: [1] | [2]

CC1COC(Cn2cncn2)(c2ccc(Oc3ccc(Cl)cc3)cc2Cl)O1 (centres undefined)
inactive: [1] | [2]

COc1ccc(C(c2ccc(OC)cc2)C(Cl)(Cl)Cl)cc1
active: [3] 6.57 µM | [7] 8.43 µM | [8] 2.99 µM | [9] 1970 nM | [10] 9.95 µM | [11] 3280 nM | [12] 4.87 µM | [13] 12200 nM | [14] 1970 nM
inactive: [4] | [5] | [6]

CCCCOC(=O)c1ccccc1C(=O)OCCCC
active: [3] 78.4 µM | [7] 74.9 µM | [8] 50 µM | [10] 72.1 µM | [12] 50 µM
inactive: [4] | [5] | [6] | [9] | [11] | [13] | [14] | [15]

CO/C=C(/C(=O)OC)c1ccccc1Oc1cc(Oc2ccccc2C#N)ncn1
inactive: [1] | [2] | [15]
active: [3] 1.42 µM and 912 nM | [4] 2.3 µM and 2.54 µM | [5] 1.64 µM and 17 nM | [6] 948 nM and 767 nM | [7] 1.48 µM and 1.44 µM | [8] 1.08 µM and 874 nM | [9] 840 nM and 974 nM | [10] 1.49 µM and 1.1 µM | [11] 1.83 µM and 433 nM | [12] 507 nM and 1.41 µM | [13] 1.73 µM and 2.19 µM | [14] 1.11 µM and 985 nM

C=CC1(C)OC(=O)N(c2cc(Cl)cc(Cl)c2)C1=O (centres undefined)
inactive: [4] | [5] | [6] | [8] | [9] | [10] | [11] | [12] | [13] | [14] | [15]
active: [3] 21.6 µM | [7] 50 µM

CC(C)Oc1cc(-n2nc(C(C)(C)C)oc2=O)c(Cl)cc1Cl
inactive: [1] | [2]

CC(Oc1ccc(Cl)cc1Cl)C(=O)O (centres undefined)
inactive: [1] | [2]

COC(=O)C(C)Oc1ccc(Oc2ccc(Cl)cc2Cl)cc1 (centres undefined)
inactive: [1] | [2]

Cc1ccc(-c2c(Cl)nc(C#N)n2S(=O)(=O)N(C)C)cc1
active: [3] 22.3 µM | [6] 30200 nM | [7] 21.8 µM | DIO2 (gene 1734) 81.8 µM | [8] 29.7 µM | [10] 14.4 µM | [12] 30.3 µM | [13] 50000 nM | [14] 15200 nM
inactive: [4] | [5] | [9] | [11] | DIO3 (gene 1735) | [1] | [2] | [15]

CCOC(=O)CC(SP(=S)(OC)OC)C(=O)OCC (centres undefined)
active: [3] 14.9 µM and 4.64 µM | [4] 3720 nM | [6] 11700 nM | [7] 14.2 µM and 8.93 µM | [8] 13.1 µM and 4.76 µM | [9] 13300 nM | [10] 13 µM and 8.1 µM | [11] 11 µM and 3.69 µM | [12] 19.9 µM and 24.6 µM | [13] 22.9 µM and 25.1 µM | [14] 7.87 µM and 3.88 µM
inactive: [4] | [5] | [6] | [9]

CS/C(C)=N/OC(=O)N(C)SN(C)C(=O)O/N=C(\C)SC
inactive: [1] | [2]

N#CC(CCc1ccc(Cl)cc1)(Cn1cncn1)c1ccccc1 (centres undefined)
inactive: [1] | [2]

OC(c1ccc(Cl)cc1)(c1cncnc1)c1ccccc1Cl (centres undefined)
inactive: [1]

CN(C)C(=S)SSC(=S)N(C)C
active: [3] 0.00933 µM | [4] 22.7 nM | [5] 11.6 nM | [6] 5.54 nM | [7] 0.0107 µM | DIO2 (gene 1734) 55.7 µM | [8] 0.00527 µM | [9] 7.05 nM | [10] 0.00976 µM | [11] 8.21 nM | DIO3 (gene 1735) 43.1 µM | [12] 0.00506 µM | [13] 12 nM | [14] 6.69 nM | [15] 1.72 µM

N#Cc1nn(-c2c(Cl)cc(C(F)(F)F)cc2Cl)c(N)c1S(=O)C(F)(F)F (centres undefined)
inactive: [3] | [4] | [5] | [6] | [7] | [8] | [9] | [10] | [1] | [13] | [2] | [14]
active: DIO2 (gene 1734) 29.6 µM | [11] 4410 nM | DIO3 (gene 1735) 1.13 µM | [12] 23.8 µM | [15] 21.3 µM | [16] 16.1 µM
